Shh pathway inh: blocks Sonic Hedgehog signaling | Shh-LIGHT2 Gli-luciferase reporter, 30 h | inhibition, % (no concentration beside the values) | hit rate 2.1% among 22,000 | AID 2313;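 active = mean inhibition across valid replicates above about 65%, limit read from the data; inconclusive = mean under the limit, yet half or more replicates past it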;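 also: pathway switched on by Shh-conditioned medium diluted 1 in 25 in low serum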
MITF inhib: blocks MITF activity. TRPM1 promoter luciferase, luminescence, 24 h. inhibition, % (concentration not given with the values). hit rate 0.28% among 37,000. AID 2240; in the data active = inhibition above about 85%; inconclusive = no clear call, values can overlap the other calls; inactive = below about 68%;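 also: human melanocyte line stably carrying TRPM1 promoter luciferase reporter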
NOMO-1 viab: STK33 inhibitor candidate reducing NOMO-1 cell viability. inhibition, % (test concentration not listed). NOMO-1 AML viability, CellTiter-Glo luminescence, 72 h. hit rate 7.5% among 37,000. AID 2330; in the data active = inhibition above about 80%; inconclusive = no clear call, values can overlap the other calls
PD-1 reverse act: activators reversing PD-1 mediated T-cell inhibition; primary human CD4 T cells, PD-L1 beads, CellTiter-Glo 96 h; activation, % (no concentration beside the values); 29,000 tested, under 10 active; AID 2316; call rule not given here;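 also: 0% = median vehicle wells and 100% = positive control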
* hit, by the source's call; u = inconclusive; x = no result shown. The list is not random: actives were taken first. Their share in the collection is about 8.1%.

SMILES	Shh pathway inh	MITF inhib	NOMO-1 viab	PD-1 reverse act
Cc1ccc(S(=O)(=O)Nc2ccc3c(c2)CC(=O)N([C@@H](C)CO)C[C@H](C)[C@@H](CN(C)Cc2ccc(C(F)(F)F)cc2)O3)cc1	68.7*	22.8	98.1*	-0.5
C[C@@H]1CN([C@H](C)CO)C(=O)Cc2cc(NS(=O)(=O)c3ccc(F)cc3)ccc2O[C@H]1CN(C)CC1CC1	-49.6	-0.4	17.6	0.9
CO[C@@]1(c2ccc3c(c2)OCO3)OC[C@@H]2[C@@H](c3ccc4c(c3)OCO4)OC[C@@]21O	39.8	x	x	x
COC(=O)CNC(=O)c1cn(-c2ccccc2)nc1-c1cccs1	x	-46.4	105.0*	0.1
C[C@H](CO)N1C[C@H](C)[C@@H](CN(C)Cc2ccc(Cl)c(Cl)c2)Oc2c(NC(=O)Nc3ccc4c(c3)OCO4)cccc2C1=O	-25.5	-8.2	81.6*	x
COC(=O)c1ccccc1NC(=O)CN(C)S(=O)(=O)c1ccc2ccccc2c1	x	2.6	35.5	x
C[C@@H]1CN([C@H](C)CO)C(=O)c2cc(NC(=O)Nc3ccc(C(F)(F)F)cc3)ccc2O[C@H]1CN(C)Cc1ccc(-c2ccccc2)cc1	-11.6	10.4	126.2*	-7.8
Cc1ccc(N(CC(O)Cn2c3ccccc3c3ccccc32)S(C)(=O)=O)c(C)c1 (stereo not given)	x	3.6	89.9*	0.1
C[C@@H]1CN([C@@H](C)CO)C(=O)Cc2cc(NC(=O)Nc3cccc4ccccc34)ccc2O[C@@H]1CN(C)Cc1ccc(Cl)c(Cl)c1	20.9	46.6	128.6*	-5.3
C[C@@H]1CCCCO[C@@H](CN(C)Cc2ccc(Cl)c(Cl)c2)[C@@H](C)CN([C@H](C)CO)C(=O)c2cc(NC(=O)Nc3ccc(F)cc3)ccc2O1	4.7	16.6	134.4*	-1.5
CSc1nc2ccccc2c(=O)n1C	-4.6	-29.1	11.0	-0.2
O=C(COc1cccc(NC(=O)c2ccc([N+](=O)[O-])cc2)c1)c1ccc(Br)cc1	x	32.7	17.3	x
C[C@H]1CN([C@@H](C)CO)C(=O)Cc2cc(NC(=O)Nc3ccc(F)cc3)ccc2O[C@H]1CN(C)Cc1ccc(Cl)c(Cl)c1	3.7	25.7	126.6*	x
COc1cc(COc2cc(N)c(Cl)cc2C(=O)CCC2CCN(CCNS(C)(=O)=O)CC2)cc(OC)c1	-47.2	-8.6	143.1*	-18.4
Cc1sc(N)nc1C12CC3CC(CC(C3)C1)C2	24.0	10.0	105.1*	-0.5
COc1ccc(OC)c(NC(=O)NCc2cnn(C)c2)c1	x	-22.3	6.9	1.7
C[C@@H]1CN([C@H](C)CO)C(=O)c2cc(NC(=O)Cc3cn(C)c4ccccc34)ccc2O[C@H]1CN(C)Cc1ccc(C(=O)Nc2ccccc2N)cc1	x	7.3	22.5	-0.3
C[C@H](CO)N1C[C@H](C)[C@@H](CN(C)Cc2ccccc2)Oc2ccc(NC(=O)Nc3ccc(C(F)(F)F)cc3)cc2C1=O	30.4	-0.9	121.6*	-3.6
COc1ccc(C(Nc2cc(C)ccn2)c2ccc3ccc(C)nc3c2O)cc1 (stereo not given)	x	11.6	98.9*	x
Cc1ccc(-n2c(C)nnc2SCC(=O)Nc2ccc(Br)cc2F)cc1	x	1.4	-3.8	-1.0
C[C@@H]1CN([C@@H](C)CO)C(=O)Cc2cc(NC(=O)Nc3ccc4c(c3)OCO4)ccc2O[C@@H]1CN(C)Cc1ccc(Cl)c(Cl)c1	-9.5	12.6	39.5	-1.9
COc1cccc2c1C(=O)c1ccc3c(c1C2=O)C(=O)CC(C)(O)C3 (stereo not given)	-59.1	-13.6	92.7*	-0.3
C[C@H](CO)N1C[C@H](C)[C@H](CN(C)Cc2ccc(C(=O)Nc3ccccc3N)cc2)Oc2ccc(NC(=O)C3CC3)cc2CC1=O	x	2.2	126.6*	-5.1
CCCCCC[C@H](O)/C=C/CC1C(=O)CC[C@H](O)C1=O (stereo not given in full)	-33.0	-10.7	1.9	-0.9
COc1ccc(NC(=O)N(C)C[C@H]2Oc3c(NC(=O)Nc4ccc(C(F)(F)F)cc4)cccc3C(=O)N([C@@H](C)CO)C[C@H]2C)cc1	20.7	6.6	87.9*	-2.2
SMILES	Shh pathway inh	MITF inhib	NOMO-1 viab	PD-1 reverse act
Cc1cc(Br)c(NC(=O)CSc2nnc(N)s2)cc1C	x	-34.7	-20.5	0.7
C[C@@H]1CN([C@H](C)CO)C(=O)Cc2cc(NC(=O)Nc3ccc(F)cc3)ccc2O[C@@H]1CN(C)Cc1ccc(Cl)c(Cl)c1	14.1	39.2	113.9*	-9.6
COc1ccccc1COc1ccc2c3c(c(=O)oc2c1C)CCCCC3	x	-56.8	86.8*	1.0
O=C(Nc1ccc(OCc2nc3ccccc3s2)cc1)c1cccc(I)c1	x	-7.1	105.5*	x
C[C@H]1CN([C@@H](C)CO)C(=O)Cc2cc(NC(=O)Nc3ccc(C(F)(F)F)cc3)ccc2O[C@H]1CN(C)Cc1ccc(-c2ccccc2)cc1	-1.5	15.8	127.8*	-3.5
CCN(CC)C(=O)c1cccc(Cl)c1	-37.4	-15.6	8.0	0.0
C=C1C(=O)O[C@H]2C1CCC(C)=C1C(=O)C=C(C)[C@@]12O (stereo not given in full)	6.5	10.2	105.9*	-4.5
Cc1ccc(C(=O)/C=C2/NCCNC2=O)cc1	x	39.1	14.9	0.1
COc1cccc2cc(-c3nnc(SCC(=O)Nc4ccc5ccccc5c4)n3C)oc12	x	-0.3	17.2	1.0
C[C@H](CO)N1C[C@H](C)[C@H](CN(C)S(=O)(=O)c2ccc(Cl)cc2)Oc2c(NC(=O)Nc3ccc4c(c3)OCO4)cccc2C1=O	109.7*	-12.8	2.7	-0.4
C[C@H]1CN([C@@H](C)CO)C(=O)c2cccc(NC(=O)CCCCCC(=O)Nc3ccccc3N)c2O[C@H]1CN(C)CC1CCCCC1	x	11.1	51.6	1.6
C[C@@H]1CN([C@H](C)CO)C(=O)c2cccc(NC(=O)Nc3ccc(C(F)(F)F)cc3)c2O[C@@H]1CN(C)S(=O)(=O)c1cccs1	u	24.3	100.9*	x
Cc1c(O)c(C(=O)c2nn[nH]n2)c(=O)n(-c2ccccc2)c1-c1ccccc1	-5.5	5.3	18.5	4.1
O=C(O)C1CC(c2ccccc2)=C(c2ccccc2)CC1C(=O)c1ccccc1 (stereo not given)	-26.6	5.8	13.1	0.2
O=C(c1ccccc1)c1ccc(-c2ccccc2)cc1	-120.8	-18.7	91.3*	-0.7
COc1cc(C(c2c[nH]c3ccccc23)c2c[nH]c3ccccc23)c(O)c([N+](=O)[O-])c1	x	30.0	4.6	x
C[C@H]1CN([C@@H](C)CO)C(=O)c2cc(NS(=O)(=O)c3ccccc3)ccc2O[C@@H]1CN(C)Cc1ccc(C(F)(F)F)cc1	32.2	3.0	41.8	-2.6
CCN(CC(=O)Nc1ccccc1C)S(=O)(=O)c1ccc(Br)cc1	x	15.4	17.9	x
Cc1c(NC(=O)CNS(=O)(=O)c2ccc(Br)cc2)c(=O)n(-c2ccccc2)n1C	x	3.0	34.3	-0.6
Cc1cc(C2(c3cc(C)c(N)c(C)c3)CCCCC2)cc(C)c1N	x	25.2	122.2*	-1.2
C[C@@H]1CCCCO[C@@H](CN(C)Cc2ccc3c(c2)OCO3)[C@@H](C)CN([C@H](C)CO)C(=O)c2cc(NS(=O)(=O)c3cccs3)ccc2O1	73.9*	0.5	29.0	-1.8
CNC(=O)N(Cc1cccnc1)Cc1ccccc1Cl	-0.5	-2.9	32.1	-0.9
COc1cccc2c1C(=O)c1c(O)c3c(c(O)c1C2=O)C[C@@](O)(C(=O)CO)C[C@@H]3OC1CC(N)C(O)C(C)O1 (stereo not given in full)	83.3*	62.2	97.9*	-24.1

Source: PubChem BioAssay
